T1: UNK ZnF1-3 (human, UniProt Q9C0B0 31-174)
T1 sequence: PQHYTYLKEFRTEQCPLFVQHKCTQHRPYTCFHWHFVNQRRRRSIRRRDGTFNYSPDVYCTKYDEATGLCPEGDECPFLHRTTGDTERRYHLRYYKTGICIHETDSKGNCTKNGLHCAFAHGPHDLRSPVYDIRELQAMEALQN

B1: chr4:25749455:25749456:-_ENSG00000091490_ENST00000264868|hu_hu|hu_hu_hu_mus_False|48_68 (ssRNA)
RNA: GGGAGUUCUACAGUCCGACGAUCGCACUAUGACCUCUAGAAAAAUCCACAGGGGGAAAAAAUGUAAACCAAUUUACAAUGUUAUCGCCCUCCCUGCGUGUGGAGUGUUUGUCUCAAGGCUCCUUCUAGCUGCUGGAUUUGGGACAACAGAGGAUUGAGCAUCA
B2: chr17:25064881:25064882:-_ENSMUSG00000024163_ENSMUST00000117509|mus_mus|FALSE|FALSE (ssRNA)
RNA: GGGAGUUCUACAGUCCGACGAUCAUAAUGUUCUACCUGGAUCUGGAGUUCUUUCUUCUCUUGUUCCAAGGCAUCUUCAAAUUCGAUGAAUUUCUCCUCGGCCUGUUUGCGCAGCGCCUUCUCGCGCUCGUAUUGCGUGAGCAGCAACAGAGGAUUGAGCAUCA
B3: chr3:51263940:51263941:+_ENSMUSG00000063273_ENSMUST00000029303|mus_hu|FALSE|FALSE (ssRNA)
RNA: GGGAGUUCUACAGUCCGACGAUCGUAAAAUGGAUGCUGUCGAAGUACAUCUUCUAGUUUUAAUAAGUCCACAUAUGAUCUAAGGGUAAUCUUCCUCAUACAGUAUGUAUGAAAGUCAAACUGGUCAUCAGUGAUUUCUAUAAACAACAGAGGAUUGAGCAUCA
B4: 136207635_136207755_6660_3pUTR_ENSMUSG00000028664_ENSMUST00000105845|mouse|control|control (ssRNA)
RNA: GGGAGUUCUACAGUCCGACGAUCGUAUAAGUGUUCUCUGCUACUCUUGUGUCUGCUCAGAAGCAGUGGGUCUAGCACUAAGGAUGUCACUAUUGACCAUAACUUCUUUCCUAGAGAUAAGGUCUUAUGUGGCCCAGGCUGGCUCAACAGAGGAUUGAGCAUCA
B5: chr6:114281168:114281169:-_ENSG00000196591_ENST00000368632|hu_hu|hu_hu_hu_mus_True|8_108 (ssRNA)
RNA: GGGAGUUCUACAGUCCGACGAUCUUCCAUUUUUCUGUAUAAACCAUAAUUUAGCAGCAAGUUAUGAGUCAUCCGGAUUCUAUGAGGCUUCAUGGGAUGACCCUGGCCAUAAUAAUAAUUGCCAAUAUCACAGAUUCAGUAGUACAACAGAGGAUUGAGCAUCA
B6: chr2:55200753:55200754:-_ENSG00000115310_ENST00000317610|hu_hu|motif|central (ssRNA)
RNA: GGGAGUUCUACAGUCCGACGAUCUUGGAUUUUAGCCAUAGCAUCUUUAACAUUCUUAUUUGCAAGUCCUAGAUAAUGAUCGGUCUGUGCCUGAUGCCGUUCAUAAAUAACAGGAACACUGAAGAGUGAAAUGAGAGCCAAAAUCAACAGAGGAUUGAGCAUCA
B7: chr20:33097842:33097843:+_ENSG00000078747_ENST00000374864|hu_hu|motif|central (ssRNA)
RNA: GGGAGUUCUACAGUCCGACGAUCAAAAAUAUUAAAUAGCCAAGCCCUAUAGAACUAGGGCCAGGGCUACUUCAAAUAUAACGGUUCUGUAUUUUAAAAAUAUAGGGCAGAAAGCCUUUUGGGUGAUAUUUAUAUAUUUUCACACAACAGAGGAUUGAGCAUCA
B8: chr6:38652254:38652255:-_ENSG00000124767_ENST00000373365|hu_hu|hu_hu_hu_mus_False|1_78 (ssRNA)
RNA: GGGAGUUCUACAGUCCGACGAUCCGAGAACUUCAUAGCAGGGAAGUCAAGCUUCUGGAUUAGCGUCAGUCCAAGAACCCUCGUAUAAAAAUCCAGGGACUUCUUAGGAUCCUUAAUUCUUAGCAUCGUUUGCUGCAAUAGAAACAACAGAGGAUUGAGCAUCA
B9: chr1:135034296:135034297:+_ENSMUSG00000046062_ENSMUST00000052529|mus_hu|FALSE|FALSE (ssRNA)
RNA: GGGAGUUCUACAGUCCGACGAUCUAGCCUAACAUAGACAGGCCAAAUCAUUGAAAUAAAAAAAAUAUAGAAAAACAUAAAAGCCCAUUAACUUCUGAAUUUUGGGAAAGAAACAAGAAAGAGCCCAAAGUUUUCAGAUAGGCACAACAGAGGAUUGAGCAUCA
B10: chr11:60965389:60965390:-_ENSMUSG00000042506_ENSMUST00000041683|mus_hu|FALSE|FALSE (ssRNA)
RNA: GGGAGUUCUACAGUCCGACGAUCCAGCUCCUCAAAAUGGAAGGGGAAAGGAAGAGUAAACAUCUUGGUAAAUAAAGUCUCCAACCACAGCACAGUCAUUGGAAUUUUUUUCUUCAUUUUUAUUUUCAAACUUACAGUAAACAACAACAGAGGAUUGAGCAUCA
B11: chr10:114190419:114190420:-_ENSG00000023041_ENST00000369405|hu_hu|FALSE|FALSE (ssRNA)
RNA: GGGAGUUCUACAGUCCGACGAUCGGGCAGGAAUUCAAAGGCAUAUGCAGAAUGGCUUCUCCAUUUCAAAAUGGUAAUAAAAAUAUUUAAAUCAUGGCACUAGGGCACCUUUGAGGAAAAGAACAUCUUAACCAGAGUAGGCUCCAACAGAGGAUUGAGCAUCA
B12: chr17:73267850:73267851:+_ENSMUSG00000024063_ENSMUST00000024857|mus_mus|FALSE|FALSE (ssRNA)
RNA: GGGAGUUCUACAGUCCGACGAUCGAAAUAUACAGACAUGAAGUCCUAGGGGAGGCUGACCCACGCCCUUGUGAUUAAGAAAAACAAAACAAAACAAAACAAACAAACAAACAAAAAAAAACCAGUCACUGAGUCCUGAAUGAGCAACAGAGGAUUGAGCAUCA
B13: chr1:53517203:53517204:+_ENSG00000116171_ENST00000408941|hu_mus|FALSE|FALSE (ssRNA)
RNA: GGGAGUUCUACAGUCCGACGAUCUCAGGAAGAGCUGUUUUAAUUUUCUUUUUAAAUCUUCCAAAAGCAUAUUUUUAUCCCAAACCUAAAUUAUAACAAAUAGCAUUAGAAUUAGAAAAACUUGGAAGAAAGAUAAAUGCAGACCAACAGAGGAUUGAGCAUCA
B14: 14087313_14087433_2671_3pUTR_ENSG00000147862_ENST00000380959|human|control|control (ssRNA)
RNA: GGGAGUUCUACAGUCCGACGAUCGGGAAAAUAAAUUCGUUCAAAAUUAUUUUAAAUUCUUUUUAAUCCCCUCAAUUUAGAGUCCAAGGGCUGAAGGACUUAUAAUCAUGAUUCCCCUUUAGAUAUAAAUUUAUAAAUUGCACUCAACAGAGGAUUGAGCAUCA
B15: chr5:180275300:180275301:-_ENSG00000196670_ENST00000512132|hu_mus|motif|central (ssRNA)
RNA: GGGAGUUCUACAGUCCGACGAUCAGUUGUGAUCUUCCUACCACAAACCAUUACUGUUAAGUCUAUAAUUCAUGACCCACGGAUAAACUGAUAUUCCCUGAAACCAUCCUCUCCCUGAAUUUGCCUGUUGGAGGCCCUUCUUGGCAACAGAGGAUUGAGCAUCA
B16: 61064472_61067304_1030_3pUTR_ENSG00000119541_ENST00000238497|human|control|control (ssRNA)
RNA: GGGAGUUCUACAGUCCGACGAUCUUCGUUUCUCAAAUCUUCGCCUAAUGGCAGAAUCCAGAACCCAGGGUAUAUUUGUAGCUCCCAGAACCAAAAUUCCAUCAUUGUCUACACCAACCCCUUGCAUUUGCACUAGGAACUCCGCAACAGAGGAUUGAGCAUCA
B17: chr15:81824118:81824119:-_ENSMUSG00000022472_ENSMUST00000152227|mus_mus|motif|central (ssRNA)
RNA: GGGAGUUCUACAGUCCGACGAUCGAAGGGAACCUUAAGGUCCCUCUGGAAUCUGGAGUCUAGAUCAUAGACUUCGGGGCGGUUGCUGCCCAUGAAAUCCUAGCAGCAUAUCAUUAAGAAAACGCCCACUCACACCCCAACCACCAACAGAGGAUUGAGCAUCA
B18: chr10:114798999:114799000:-_ENSMUSG00000069520_ENSMUST00000092170|mus_mus|motif|central (ssRNA)
RNA: GGGAGUUCUACAGUCCGACGAUCUCAUCUUUAUAUACCUUUUGCACGUAGUGUCGUCACUAUCUGUCAUGGAAAAUAGAGCGGCGAGCACAUCUUCCACCAACCGAACGACAAAAUAGAAUCGUAAAUCCAAAACGUCUAGUCCAACAGAGGAUUGAGCAUCA
B19: chr1:225977196:225977197:+_ENSG00000143742_ENST00000304786|hu_mus|FALSE|FALSE (ssRNA)
RNA: GGGAGUUCUACAGUCCGACGAUCAUUCCGUUUCCAAAAAUAAAGGUUUUCUAACUGGAAACCCCGACAUUCCUACUCUCUAAAGCAAACUUUAGGACGCAGGCUGGUCUCUCGGCUUUGACAGCUCCAUUACGUAAGUAUAUCCAACAGAGGAUUGAGCAUCA
B20: 29117783_29124966_335_CDS_ENSG00000163811_ENST00000407426|human|control|control (ssRNA)
RNA: GGGAGUUCUACAGUCCGACGAUCUUUUACUGUGCUGUAUAAUAAAAUGCUACCAACUGCUGUGCCAAGAGCCAAUAAGUCAGUCUGGUUACUCAUUCCUACAGCUUCUGAUUUCCUUUUUUUCCUCUGGGGACUUUCCUUGGCCAACAGAGGAUUGAGCAUCA
B21: chr7:141450121:141450122:+_ENSG00000106028_ENST00000265304|hu_mus|hu_hu_hu_mus_True|18_38 (ssRNA)
RNA: GGGAGUUCUACAGUCCGACGAUCUCAUCCGUUCUAUGCCUUUUCUUUUGUCUGGUCACUCAGAAAUAUAAUGUUAUCAGCUAUGAUUGUUGUUGCUUGUCGCCUCACAUUGUUUUUAUCCAUGUAUUCGCCAUAGUCCACUUUCAACAGAGGAUUGAGCAUCA
B22: chr4:115894766:115894767:+_ENSMUSG00000028698_ENSMUST00000030464|mus_hu|mus_mus_mus_hu_True|18_98 (ssRNA)
RNA: GGGAGUUCUACAGUCCGACGAUCUUCCACACGGAAAGUACUUGGGGGUUUUCCAACGGCCAGUACCAGUCCGGCCAAACUACCCGAACAGGGUCCUCCCCCUCUCUCCUACAGAACUAAAGCACCCGCCCCCGAACUUUCAAGCAACAGAGGAUUGAGCAUCA

Over roughly 24,000 sequences, “enrichment r” has its median near 0.99; the highest 2% begin near 3.7. The list comes from a sample in which the highest values are over-represented; it also holds similar and randomly drawn sequences.

This assay concerns the target T1, UNK ZnF1-3. As to the kind of experiment: nsRBNS (natural sequence RNA bind-n-seq); RBNS binding buffer (assumed for nsRBNS): 25 mM Tris pH 7.5, 150 mM KCl, 3 mM MgCl2, 0.01% Triton X-100, 500 ug/ml BSA, 20 U/ml SUPERase-In, 4 C; UNK is unkempt and MSI1 is Musashi-1; names of the RNAs are library labels; protein concentration not given here; high values mean tight binding.
The molecule B1 had a binding signal of 1.03 enrichment R. The figure for B2 is 0.355 enrichment R; for B3 it is 0.873 enrichment R; for B4 it is 0.733 enrichment R. B5 came in with a binding signal of 1.03 enrichment R.

With B6, the binding signal worked out at 1.53 enrichment R.

The molecule B7 came in with a binding signal of 0.982 enrichment R. B8 displayed a binding signal of 1.08 enrichment R. On to B9, for which the binding signal was determined as 11.8 enrichment R. The figure for B10 is 2 enrichment R; for B11 it is 4.18 enrichment R. Take B12: the binding signal came to 4.8 enrichment R. Molecule B13 had a binding signal of 1.47 enrichment R. The figure for B14 is 4.87 enrichment R; for B15 it is 0.806 enrichment R. The figure for B16 is 1.29 enrichment R; for B17 it is 1.07 enrichment R.

For B18, the binding signal worked out at 0.824 enrichment R. As for B19, the binding signal was found to be 0.892 enrichment R.

On to B20, for which the binding signal stood at 0.828 enrichment R. In turn, B21 displayed a binding signal of 0.364 enrichment R. For B22, the binding signal was determined as 1.44 enrichment R.

Source of the values: article PMC12136788.
